According to PubChem BioAssay AID624296 (National Center for Advancing Translational Sciences (NCATS), 2012):
Hit rate of the full screen: of about 350,000 compounds, about 9,900 (2.8%) were called active. Not shown: some 15% with an inconclusive outcome. The list comes from a sample in which actives are over-represented; it also holds similar structures and randomly drawn compounds. Values without a mark were called inactive. Calls follow the shape of the dose curve; as a rule, active = well fitted activation curve with a large enough effect; inconclusive = small, poorly fitted or top-dose-only effect; inactive = no such curve, though single readings can be large or run the other way.
Potency is read from the fitted curve at half-maximal effect.

Experiment: A quantitative high throughput screen for small molecules that induce DNA re-replication in MCF 10a normal breast cells. Also: nearly all actives have a fitted effect of over 50% in size. As to activity, positive = re-replication: % of control where 0% means no effect.
Settings: MCF 10A DNA re-replication, Hoechst nuclear intensity, 48 h; series mostly up to 46.1 µM; activity, positive = re-replication: at the top concentration
With `CCOC(=O)c1ccccc1NS(=O)(=O)c1ccc(OC)cc1` the Potency was 16.4 µM (active). In the case of `COc1ccc(CNC(=O)COC(=O)c2sccc2C)cc1OC`, the “activity, positive = re-replication” value is reported as -0.751%. In the case of `CCn1c(=O)c(C(=O)NCc2ccc3c(c2)OCO3)c(O)c2ccccc21`, the “activity, positive = re-replication” value is reported as -0.432%. In the case of `O=C(NOCc1ccccc1)c1cccc([N+](=O)[O-])c1`, the “activity, positive = re-replication” value is reported as 1.13%. In the case of `O=C(CNC(=O)c1ccc2ccccc2c1)Nc1ncccc1O`, the “activity, positive = re-replication” value is reported as 0.181%. In the case of `O=C(Nc1ccccc1-c1ccccc1)c1ccccc1[N+](=O)[O-]`, the “activity, positive = re-replication” value is reported as 17.7%. In the case of `Cc1coc2c(O)cc3c(c12)OC1(N2CCCCC2)C(=O)NCCCC31` (stereo not given), the Potency is reported as 18.4 µM (active). For `Cc1nn(Cc2ccc(Cl)cc2)c(Cl)c1/C=N/NC(=O)c1cccnc1`, the “activity, positive = re-replication” value was -11%. For `O=C(O)CC1=C(Nc2ccccc2)C(=O)N(c2ccccc2)C1c1ccc(Cl)cc1` (stereo not given), the “activity, positive = re-replication” value was 1.9%. For `CC12CCCCC1=CC(=O)CC2` (stereo not given), the “activity, positive = re-replication” value was -3.75%. In the case of `Cc1ccc(OCCCC(=O)Nc2ccc3c(c2)OCCO3)cc1`, the “activity, positive = re-replication” value is reported as -1.53%. With `C[C@@H]1NS(=O)(=O)c2cc(Cl)ccc2O[C@@H]1c1ccccc1` the “activity, positive = re-replication” value was 2.32%. With `Cn1c(CNC(=O)c2ccco2)nnc1SCC(=O)N1CCN(c2ccccc2)CC1` the “activity, positive = re-replication” value was 2.16%. For `COc1cccc(N(CC(=O)Nc2cccc(F)c2)S(C)(=O)=O)c1`, the “activity, positive = re-replication” value was 0.363%. With `O=C(CSc1cccc[n+]1[O-])c1ccc(-c2ccccc2)cc1` the Potency was 8.2 µM (active). In the case of `COc1ccccc1C(=O)Nc1ccc(OCC(=O)N2CCCCC2)cc1`, the “activity, positive = re-replication” value is reported as -5.49%. For `COCC(=O)N(C)[C@H]1C[C@H]2c3cc(Oc4ccccc4C)ccc3CCN2C(=O)[C@H]1[C@H](C)O`, the “activity, positive = re-replication” value was -6.77%. In the case of `CC(=O)OCC(=O)C1(O)CCC2C3CC(C)C4=CC(=O)CCC4(C)C3C(O)CC21C` (stereo not given), the “activity, positive = re-replication” value is reported as -0.434%. With `O=C(NCc1ccc2c(c1)OCO2)c1cc(F)c(F)cc1Cl` the “activity, positive = re-replication” value was -0.612%. With `COc1ccc(Nc2nnc(C)c3ccccc23)cc1` the “activity, positive = re-replication” value was -4.32%. In the case of `CSc1nc(-c2ccccc2)nc(C(Cl)Cl)n1`, the Potency is reported as 2.59 µM (active). With `CC(NC(=O)COC(=O)CCC(=O)c1ccc(Cl)cc1)c1ccccc1` (stereo not given) the “activity, positive = re-replication” value was 0.61%. In the case of `O=C(NNc1ccccc1Cl)C(O)(c1cccc(C(F)(F)F)c1)c1cccc(C(F)(F)F)c1`, the Potency is reported as 16.4 µM (active). In the case of `CCC(C)C(N=C1NS(=O)(=O)c2ccccc21)C(=O)N1CCC(C)CC1` (stereo not given), the “activity, positive = re-replication” value is reported as 11.9%. For `Cc1nc(N2CCOCC2)sc1C(=O)NN`, the “activity, positive = re-replication” value was -7.24%. For `COc1cc(C2C(C(=O)c3ccc(C)o3)=C(O)C(=O)N2CCc2ccccc2)ccc1O` (stereo not given), the “activity, positive = re-replication” value was 1.61%. With `Cc1nc(N)nc(Cl)c1CCC1OCCO1` the “activity, positive = re-replication” value was -13.3%. With `Cc1ccc(C)c(S(=O)(=O)N2CCN(c3ncnc4sccc34)CC2)c1` the Potency was 18.4 µM (active). With `C#CCOCCOCCOCCNc1nc(N2CCN(C(=O)[C@H](CCCN=C(N)N)n3cc(C(N)[C@@H](C)CC)nn3)CC2)nc(N2CCN(C(=O)[C@H](CO)n3cc([C@@H](N)C(C)C)nn3)CC2)n1` (stereo not given in full) the “activity, positive = re-replication” value was 1.5%. In the case of `COCCn1c(C)cc(C(=O)CN2c3cccc4cccc(c34)S2(=O)=O)c1C`, the “activity, positive = re-replication” value is reported as 18.7%. With `O=C(Nc1cc(S(=O)(=O)N2CCOCC2)ccc1N1CCOCC1)c1c(F)cccc1Cl` the “activity, positive = re-replication” value was 5.34%. With `CCCOc1ccc(C(=O)CCC(=O)OC(C)C(=O)Nc2ccc(NC(C)=O)cc2)cc1` (stereo not given) the “activity, positive = re-replication” value was 1.31%. For `CNS(=O)(=O)c1ccc(C(=O)NCC(=O)NCCc2ccc3c(c2)OCCO3)cc1`, the “activity, positive = re-replication” value was 0.564%. With `COc1ccc(CCC(=O)Nc2ccc(Cl)c(S(=O)(=O)N3CCOCC3)c2)cc1OC` the “activity, positive = re-replication” value was -1.15%. In the case of `CC1CCc2c(sc3nc4n(c(=O)c23)CCS4)C1` (stereo not given), the “activity, positive = re-replication” value is reported as 4.82%. For `CCN(C(=O)COC(=O)CCC(=O)c1cccs1)C1CCCCC1`, the “activity, positive = re-replication” value was 0.146%. In the case of `O=C1CC(c2ccccc2)C(=O)N2C(=O)CC(c3ccccc3)C(=O)N12` (stereo not given), the “activity, positive = re-replication” value is reported as -15.2%. In the case of `COC(=O)c1cc(-c2cccs2)nc2ccccc12`, the “activity, positive = re-replication” value is reported as -1.79%. With `Nc1ccc2[nH]c(=S)sc2c1` the “activity, positive = re-replication” value was -3.92%. For `Cc1ccc(-n2c(SCC(=O)NCCC3=CCCCC3)nc3n[nH]c(C)c3c2=N)cc1Cl`, the Potency was 16.4 µM (active). For `Cc1ccc(Nc2nc(-c3ccc(O)cc3O)cs2)nc1`, the “activity, positive = re-replication” value was 24.9%. With `Cc1ccccc1Nc1nnc(C)c(=O)[nH]1` the “activity, positive = re-replication” value was -1.32%. With `O=C(O)C(CCc1ccccn1)c1ccccc1` (stereo not given) the “activity, positive = re-replication” value was -18.4%. With `Cc1cc(C)c2nc(N3CCCC3)c(C#N)cc2c1` the “activity, positive = re-replication” value was 13.7%. In the case of `CCCCc1ccc(NC(=O)CN2C(=O)NC(Cc3ccccc3)C2=O)cc1` (stereo not given), the “activity, positive = re-replication” value is reported as -5.5%. For `Cc1ccc(-c2nn(-c3ccccc3)cc2/C=C2\SC(=S)N(CCCCCC(=O)O)C2=O)o1`, the Potency was 18.4 µM (active). In the case of `CC(=O)c1sc(NC(=O)CCN2C(=O)C3CC=CCC3C2=O)nc1-c1ccccc1` (stereo not given), the “activity, positive = re-replication” value is reported as -0.493%. For `CCC(=O)Nc1ccc2nc(C)n(Cc3ccccc3Cl)c(=O)c2c1`, the “activity, positive = re-replication” value was -0.14%. For `COc1cc(C2CC(=O)Oc3cc(OC)c(OC)c(OC)c32)cc(OC)c1OC` (stereo not given), the “activity, positive = re-replication” value was 2.66%. In the case of `COc1cccc(CC2(CO)CCCN(Cc3ccc(OC(F)F)cc3)C2)c1` (stereo not given), the “activity, positive = re-replication” value is reported as 11.3%. With `COc1ccc(C(C(O)C(=O)c2c[nH]c3ccccc23)N2CCN(c3ccccc3)CC2)cc1` (stereo not given) the “activity, positive = re-replication” value was 20.1%. With `COc1cc(/C=N/NC(=S)Nc2cccnc2)cc(OC)c1O` the “activity, positive = re-replication” value was 7.2%. In the case of `COc1ccc(C2=NN(c3ccccc3)C(c3cccs3)C2)cc1` (stereo not given), the Potency is reported as 3.26 µM (active). With `Cc1ccc(CSc2nc(-c3ccccc3)c(C#N)c(=O)[nH]2)cc1` the “activity, positive = re-replication” value was 63.4%. In the case of `COc1ccc(-c2cc(-c3ccc(N)cc3)nc(N)c2C#N)cc1OC`, the Potency is reported as 23.1 µM (active). For `C[C@H](NC(=O)OC(C)(C)C)c1nnc(SCC(N)=O)o1`, the “activity, positive = re-replication” value was 8.88%. For `CCN(CC(=O)Nc1ccccc1C(=O)NC1CC1)Cc1cccs1`, the “activity, positive = re-replication” value was 1.46%. With `COc1cc(/C=C(\C#N)c2nc3ccccc3[nH]2)ccc1O` the “activity, positive = re-replication” value was 19.5%. In the case of `Cc1ccccc1OCC(O)CN1CCN(c2ccccn2)CC1` (stereo not given), the “activity, positive = re-replication” value is reported as 0.536%. For `COC(C/C=C/C(=O)[C@@H](C)OCc1ccccc1)OC`, the Potency was 18.4 µM (active). With `CCCn1c(C)cc(C(=O)COC(=O)c2c(C)nn(-c3ccccc3)c2C)c1C` the Potency was 9.2 µM (active). With `COc1ccc(-c2csc3nc(-c4ccccc4F)oc(=O)c23)cc1OC` the Potency was 8.2 µM (active). In the case of `CCCc1cc(=O)oc2cc(OCC(=O)Nc3ccc(CN4CCOCC4)cc3)c(Cl)cc12`, the “activity, positive = re-replication” value is reported as 0.913%. With `CCN(CC(=O)Nc1c(F)cccc1F)C(=O)Cc1cccs1` the “activity, positive = re-replication” value was -4.02%. In the case of `O=C(O)CSCC(=O)Nc1cccc(C(F)(F)F)c1`, the “activity, positive = re-replication” value is reported as 0.525%. For `COc1ccccc1C(=O)N1CC2(C)CC1CC(C)(C)C2` (stereo not given), the “activity, positive = re-replication” value was 5.95%. In the case of `O=C1N[C@H](Cc2c[nH]c3ccccc23)COC(=O)[C@H](Cc2ccc(F)cc2)C/C=C\C[C@H]1CC(=O)N(CCO)Cc1ccccc1`, the “activity, positive = re-replication” value is reported as 2.57%. For `COc1ccc(OC)c(-c2csc(NC(=O)COC(=O)C3CC3)n2)c1`, the “activity, positive = re-replication” value was 2.73%. In the case of `Cc1ccccc1-c1cc(C(=O)NCC2CC2)n(CC2CC(c3cccnc3)=NO2)n1` (stereo not given), the “activity, positive = re-replication” value is reported as -0.545%. In the case of `Cc1cc(C(=O)OCC(=O)NCc2ccco2)c(C)n1-c1ccccc1`, the Potency is reported as 6.31 µM (active). With `CC1CCN(c2ccc(C(=O)NCc3ccc4c(c3)OCO4)cc2[N+](=O)[O-])CC1` the “activity, positive = re-replication” value was 0.727%. For `COc1ccc(-c2nn(-c3ccccc3)cc2/C=C2/SC(=S)N(CCCC(=O)O)C2=O)c(C)c1`, the “activity, positive = re-replication” value was -14.8%. In the case of `COc1ccc(CC(=O)Nc2nc(-c3ccc(F)c(F)c3)cs2)cc1OC`, the “activity, positive = re-replication” value is reported as 3.89%. For `Cc1ccc(-c2noc(-c3ccccc3C(=O)NCC3CCCO3)n2)cc1` (stereo not given), the “activity, positive = re-replication” value was 4.59%. In the case of `Cc1cccc(NC(=S)NC(=O)c2ccc(Br)o2)c1`, the “activity, positive = re-replication” value is reported as 19.9%.
